An excerpt weighted towards active compounds, which were near 2.5% of everything screened.
L3MBTL1 inh: L3MBTL1 (human) inhibition; AlphaScreen L3MBTL1–H3K9me1 peptide binding; Q9Y468; Potency, µM (series often up to 57.1 µM), usual class: inhibitors; 0.66% of 230,000 active; further: nearly all actives have a fitted effect of over 60% in size
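First, the protein-peptide complex forms for 30 min at room temperature (L3MBTL1 50 nM, biotinylated H3K9me1 peptide 75 nM). Next, compounds are pin-transferred and incubated 30 min. Finally, AlphaScreen beads are added and read after 30 min.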
POLI inh: DNA polymerase iota (human) inhibition; Q9UNA4; Pol iota fluorescent replication assay, 10 min; Potency, µM (highest dose often 115 µM), actives largely listed as inhibitors; 1% of 390,000 active; AID 588590
Target sequence (Q9UNA4 whole entry, looked up): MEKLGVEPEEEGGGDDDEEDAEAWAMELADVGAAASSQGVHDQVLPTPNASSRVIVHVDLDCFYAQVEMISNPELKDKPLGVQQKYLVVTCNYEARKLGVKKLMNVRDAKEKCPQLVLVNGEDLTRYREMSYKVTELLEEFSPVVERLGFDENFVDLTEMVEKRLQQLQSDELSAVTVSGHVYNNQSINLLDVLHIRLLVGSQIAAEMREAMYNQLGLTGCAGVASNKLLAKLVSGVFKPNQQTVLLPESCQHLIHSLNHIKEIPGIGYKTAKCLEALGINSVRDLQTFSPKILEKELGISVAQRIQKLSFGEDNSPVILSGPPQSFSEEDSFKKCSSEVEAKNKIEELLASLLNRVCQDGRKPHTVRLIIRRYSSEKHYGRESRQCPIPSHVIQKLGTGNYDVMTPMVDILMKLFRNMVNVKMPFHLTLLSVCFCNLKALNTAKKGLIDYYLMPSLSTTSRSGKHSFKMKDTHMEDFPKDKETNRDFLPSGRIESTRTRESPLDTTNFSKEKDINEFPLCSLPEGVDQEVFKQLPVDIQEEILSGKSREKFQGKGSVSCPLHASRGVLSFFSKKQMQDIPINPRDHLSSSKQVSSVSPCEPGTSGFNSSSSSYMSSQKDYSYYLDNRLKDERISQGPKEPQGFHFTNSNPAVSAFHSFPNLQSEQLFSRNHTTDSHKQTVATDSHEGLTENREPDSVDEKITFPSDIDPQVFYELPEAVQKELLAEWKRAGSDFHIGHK
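Fluorescent replication assay read twice, at 0 min and 10 min after adding 50 nM (final) substrate. Enzyme (10 nM) and compounds were first incubated 15 min at room temperature; enzyme-free buffer wells were negative controls.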
POLB inh: blocks human DNA polymerase beta activity; P06746; Pol beta primer extension/strand displacement, fluorescence kinetic; Potency, µM (doses to about 114 µM), hits mostly inhibitors; 1.3% of 340,000 active; AID 485314
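Pol beta (10 nM) was preincubated with compound for 15 min at room temperature. The reaction was then started with 50 nM substrate and read immediately and after a further 10 min at room temperature.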
Pol eta inh: inhibitors of human DNA polymerase eta. Potency, µM (highest dose often 114 µM), hits mostly inhibitors. AID 588591. recombinant Pol eta, fluorescent DNA replication assay. 1.2% of 390,000 active
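Pol eta at 10 nM preincubated with compounds 15 min at room temperature; reaction started with fluorescent substrate (50 nM final) and read kinetically at 0 and 10 min.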
POLK inh: blocks human DNA polymerase kappa activity; Q9UBT6; AID 588579; Potency, µM (series often up to 107 µM), most hits filed as inhibitors; 0.53% of 400,000 active; purified Pol kappa, fluorescent DNA synthesis assay, 10 min
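Here, compound and 10 nM enzyme are combined for 15 min at room temperature; adding 50 nM substrate (final) starts DNA synthesis, tracked by fluorescence at 0 and 10 min against buffer-only wells.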
WRN inhibitor: inhibitors of human WRN helicase; WRN helicase unwinding, fluorescent forked duplex, kinetic; Potency, µM (series often up to 114 µM), hits mostly inhibitors; 0.46% of 360,000 active; further: nearly all actives have a fitted effect of over 55% in size
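Kinetic red-fluorescence monitoring (525/598 nm) tracks WRN helicase activity after 100 nM fluorophore-quencher forked duplex and 2 mM ATP are added to 20 nM enzyme pretreated 15 min at room temperature with compound.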
Large screens that a line does not name were inactive. The call rests on the fitted dose curve; in most records, active means well fitted curve in the direction sought with a large enough effect; inconclusive means small, poorly fitted or top-dose-only effect, or another doubt; inactive means no such curve, though single readings can be large; an effect the other way counts as inactive or inconclusive.

COc1ccc(OC)c(N2C(=O)/C(=C/c3ccco3)C(=O)NC2=S)c1	POLI inh inconclusive, POLB inh inconclusive, Pol eta inh 0.71µM, POLK inh 3.5µM, WRN inhibitor 3.2µM (no result: L3MBTL1 inh)
CCCCn1nnnc1C(c1cccc(OC)c1OC)N1CCC2(CC1)C(=O)NCN2c1ccccc1 (stereo not drawn)	none (no result: L3MBTL1 inh, POLI inh, POLB inh, Pol eta inh, POLK inh)
CN1CCN(c2ccc([N+](=O)[O-])c3no[n+]([O-])c23)CC1	POLI inh 18µM, Pol eta inh 89µM (no result: L3MBTL1 inh)
Cc1nn2c(=O)cc(COC(=O)c3ccccc3NC(=O)c3cccs3)nc2s1	Pol eta inh 89µM (no result: L3MBTL1 inh, WRN inhibitor)
COc1ccc(-c2nn(CCC#N)cc2C(=O)Nc2cccc([N+](=O)[O-])c2)cc1OC	none
CNC(C)C#Cc1ccc2oc3cc(C)c(C)cc3c(=O)c2c1 (stereo not drawn)	POLI inh 8.9µM (no result: L3MBTL1 inh, POLB inh)
CC[C@H](C)/C=C(C)/C=C/C1=CC2=C(Cl)C(=O)[C@@](C)(OC(C)=O)C(=O)C2=CO1	POLI inh inconclusive, Pol eta inh 20µM, POLK inh inconclusive, WRN inhibitor 45µM (no result: L3MBTL1 inh, POLB inh)
O=C1NC(=S)NC(=O)C1=Cc1ccc(OCC(=O)N2CCCC2)cc1	POLI inh inconclusive, POLB inh 50µM, Pol eta inh inconclusive (no result: L3MBTL1 inh)
CC(=O)OC1CC[C@]2(C)C(CCC3C2CC[C@]2(C)C(C4=CC(=O)OC4)C(OC(C)=O)CC32O)C1 (stereo partly drawn)	none (no result: L3MBTL1 inh, POLI inh, POLB inh, Pol eta inh, WRN inhibitor)
COc1cc(/C=C2\C[C@H]3[C@@H]4CC=C5C[C@@H](N6CCCC6)CC[C@]5(C)[C@H]4CC[C@]3(C)[C@H]2O)cc(OC)c1OC	none (no result: L3MBTL1 inh, POLB inh)
CN1C(=O)C(=Cc2ccc(Sc3ccccc3)o2)C(=O)N(C)C1=O	POLB inh inconclusive, WRN inhibitor inconclusive
O=C(CN1CCCCC1)c1ccccc1	none (no result: L3MBTL1 inh, POLB inh, Pol eta inh, WRN inhibitor)
CCCNC(=O)N1[C@H]2CC[C@@H]1C(C(=O)OC)=C(c1c(C)noc1C)C2	none (no result: POLB inh)
O=C(CN1C(=O)CN=C(c2ccccc2)c2ccccc21)NCc1ccco1	L3MBTL1 inh 20µM, Pol eta inh inconclusive, POLK inh inconclusive
O=C1C=C2C=C[C@H]3C[C@@]2(O1)[C@H]1CCCCN31	none (no result: L3MBTL1 inh, POLI inh, POLB inh, Pol eta inh, WRN inhibitor)
CSCC[C@H](NC(=O)[C@@H](NC(=O)CNC(=O)[C@H](CC(=O)O)NC(=O)[C@H](CCSC)NC(=O)[C@@H](N)Cc1ccc(O)cc1)[C@@H](C)O)C(=O)N[C@@H](CO)C(=O)N[C@@H](CCC(N)=O)C(=O)N[C@H](C(=O)O)C(C)C	none (no result: L3MBTL1 inh, POLI inh, POLB inh, Pol eta inh, WRN inhibitor)
CC(C)c1nn2c(=O)cc(COC(=O)Cc3ccccc3)nc2s1	none (no result: L3MBTL1 inh, WRN inhibitor)
Cc1ccsc1/C=C1\C(=O)NC(=S)N(C)C1=O	POLI inh inconclusive, WRN inhibitor 50µM
Cc1ccc(C=C2C(Cl)=C(Cl)C(Cl)=C2Cl)cc1	L3MBTL1 inh 3.2µM, POLI inh 2.8µM, POLB inh 4µM, Pol eta inh 11µM, POLK inh 16µM, WRN inhibitor 45µM
Cc1ccc(NC(=O)N2CC2)cc1NC(=O)N1CC1	none (no result: L3MBTL1 inh, POLB inh)
COC(=O)C1=C(c2ccc3ccccc3c2)C[C@@H]2CC[C@H]1N2C(=O)NCc1ccco1	Pol eta inh 35µM, POLK inh inconclusive (no result: POLB inh)
O=C(c1ccccc1)c1ccc2nc(N3CCN(c4ccc(F)cc4)CC3)c3nncn3c2c1	none (no result: L3MBTL1 inh, WRN inhibitor)
C[C@H](CO)N1C[C@H](C)[C@@H](CN(C)C(=O)NC2CCCCC2)Oc2c(NC(=O)Nc3ccc4c(c3)OCO4)cccc2C1=O	POLI inh inconclusive (no result: POLB inh)
CC(C)NC(=O)N1CCC2(CC1)CCN(C(=O)Oc1ccccc1)CC2	none (no result: L3MBTL1 inh, POLI inh, POLB inh, Pol eta inh, WRN inhibitor)
CCOc1ccc(-c2nc3ccc(-c4nc5ccc(N6CCN(C)CC6)cc5[nH]4)cc3[nH]2)cc1	POLK inh 0.3µM (no result: L3MBTL1 inh, POLI inh, POLB inh, Pol eta inh, WRN inhibitor)
Fc1cccc(CCNCc2ccccn2)c1	POLI inh inconclusive
CCN(c1ccc(C)cc1C)S(=O)(=O)c1nnc(NC(=O)c2ccco2)s1	POLI inh inconclusive, Pol eta inh 79µM (no result: L3MBTL1 inh)
COc1ccc2c(c1OC)CN1CCc3cc4c(cc3[C@H]1C2)OCO4	none (no result: POLB inh)
N=C(N)c1ccc(-c2ccc(-c3ccc(C(=N)N)cc3)o2)cc1	POLI inh 10µM, POLK inh 13µM (no result: L3MBTL1 inh, POLB inh, Pol eta inh, WRN inhibitor)
NC(=O)OCCCc1ccccc1	POLI inh inconclusive (no result: L3MBTL1 inh, POLB inh)
Cc1cccc(N=Nc2ccc(N(C)C)cc2)c1	none (no result: L3MBTL1 inh)
C[C@@H](NC(=O)[C@@H](N)Cc1ccc(O)cc1)C(=O)NCC(=O)N(C)[C@@H](Cc1ccccc1)C(=O)NCCO	none (no result: L3MBTL1 inh, POLI inh, POLB inh, Pol eta inh, WRN inhibitor)
O=C1NC(=O)C(=Cc2ccc(-c3ccc(S(=O)(=O)N4CCOCC4)cc3)o2)C(=O)N1	POLI inh 25µM
O=C1NC(=O)C(=Cc2ccc(N3CCOCC3)cc2)C(=O)N1	POLI inh inconclusive
CN1CCN(c2ccc(S(C)(=O)=O)cc2[N+](=O)[O-])CC1	none
Cc1ccccc1-n1c(C)cc(/C=C2/C(=O)NC(=O)N(Cc3ccco3)C2=O)c1C	POLI inh inconclusive, Pol eta inh inconclusive, POLK inh inconclusive
CCOC(=O)CSc1ccc(C(=O)N2CCC3(CC2)OCCO3)cc1[N+](=O)[O-]	none (no result: L3MBTL1 inh)

Screening results as filed in PubChem BioAssay.
